# In PubChem BioAssay:
# This is one part of the list. Values without a mark were called inactive. The source made the active and inactive calls.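 The calls were made as follows, unless noted: active = mean inhibition over three repeats above about 26% taken from the earlier screen (limit read from the data); inactive = the rest.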
# Key:
# [1] = biological target: Toll-like receptor 9 (Homo sapiens) (UniProt Q9NR96); test: disruptors of TLR9 binding to MyD88 – cell-based, CHO, BLA complementation, fluorescence, triplicate, confirmation (AID 540250;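 active = mean inhibition across three repeats above about 21% taken from the earlier screen, limit read from the data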;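 also: blue over green emission ratio reports constitutive TLR9 MyD88 association via BLA complementation; 0% = DMSO vehicle wells and 100% = clavulanate BLA inhibitor wells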); settings: CCF4 FRET ratio, at 4.98 µM, active compounds read high
# [2] = BLA reporter readout interference – cell-based, fluorescence, artefact control for TLR9-MyD88 binding inhibitor project (AID 540251;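 active = mean inhibition above a 50% cutoff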;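 also: counterscreen of TLR9-MyD88 hits on CMV-driven BLA in CHO-K1 cells; 0% = DMSO alone and 100% = clavulanate blocking BLA; higher means less blue over green ratio so more BLA blockade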); settings: CHO-BLA cells, CCF4 FRET ratio, at 4.98 µM, active compounds read high
# [3] = CHO cell viability loss – luminescence, single concentration, cytotoxicity control for TLR9-MyD88 binding inhibitor project (AID 588336; in the data active = inhibition above about 11%); settings: TLR9-MyD88 CHO cells cytotoxicity, at 4.98 µM, active compounds read high
# [4] = biological target: Photoreceptor-specific nuclear receptor (Homo sapiens) (UniProt Q9Y5X4); test: retest of NR2E3-NCOR disrupting agonists – cell-based, luminescence, CHO-S two-hybrid, confirmation (AID 624378;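 active = average inhibition above a cutoff equal to the mean inhibition of all tested compounds plus one SD, cut at about 70% in these data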;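 also: 0% = DMSO in NR2E3 cells and 100% = DMSO in cells lacking NR2E3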); settings: CHO-S mammalian two-hybrid NR2E3-NCOR, luciferase luminescence; at 3.98 µM; active compounds read high
# [5] = nonselective effects on VP16 transactivation – cell-based, luminescence, CHO-S, high throughput, counter-screen for NR2E3 agonist project, confirmation (AID 624379;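 active = mean inhibition above a cutoff equal to the average over all tested compounds plus one standard deviation, cut at about 70% in these data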;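 also: 0% = DMSO with VP16-transfected cells and 100% = DMSO with cells lacking VP16; higher means less reporter light so more repression of VP16 activity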); settings: CHO-S GAL4-VP16 luciferase reporter, at 3.98 µM, active compounds read high
# [6] = reduced OD of V66 E. coli with T4 gene 2 phage – absorbance, RecBCD inhibitor project, confirmation (AID 651982;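 active = mean inhibition over triplicates exceeding the hit threshold derived in the original primary screen, cut at about 11% in these data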); settings: E. coli V66 + T4 2- phage, growth OD; at 11.9 µM; active compounds read high
# [7] = bacterial growth inhibition – absorbance, high throughput, counter-screen for RecBCD inhibitor project (AID 651983; in the data active = inhibition above about 20%;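 also: E. coli strain V66 grown with compound alone and no phage infection; 0% = bacteria with DMSO vehicle only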); settings: E. coli viability, absorbance (OD) growth; at 11.9 µM; active compounds read high
# [8] = reduced optical density, T4-challenged addAB+ bacteria – absorbance, E. coli V3065, T4 phage, counter-screen for RecBCD inhibitor project, confirmation (AID 651984;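 active = mean inhibition above the solvent-only control wells' mean plus 3 SD, cut at about 22% in these data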;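 also: higher means less bacterial growth from phage killing when AddAB is blocked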); settings: E. coli expressing H. pylori AddAB + T4 phage, OD growth; at 11.9 µM; active compounds read high; gene 2 mutant T4, recBCD-deleted host
# [9] = VP16-driven transactivation reporter suppression – cell-based, luminescence, HEK293, counter-screen for COUP-TFII antagonist project (AID 687007; in the data active = inhibition above about 13%); settings: HEK293 Gal4-VP16 luciferase reporter, at 8.5 µM, active compounds read high
# [10] = biological target: COUP transcription factor 2 (Homo sapiens) (UniProt P24468); test: retest of COUP-TFII reporter suppressors – cell-based, luciferase reporter, HEK293, triplicate, confirmation (AID 687008;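 active = mean inhibition over three repeats above a set limit taken from the earlier primary screen, cut at about 38% in these data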;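 also: 100% = cells given the luciferase reporter alone without the COUP-TF2 vector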); settings: HEK293 NGFI-A luciferase reporter, luminescence; at 8.5 µM; active compounds read high
# [11] = tested on: HIV-1 integrase (multimerization); test: stimulation of HIV-1 integrase oligomerization – biochemical, TR-FRET, counter-screen for LEDGF/p75 integration inhibitor project (AID 1053131; in the data active = activation above about 8.9%); settings: TR-FRET HIV-1 integrase multimerization, at 7.7 µM, active compounds read high
# [12] = compounds disturbing TR-FRET signal readout – biochemical, HIV-1 IN multimerization, artefact control for LEDGF/p75-dependent integration inhibitor project, confirmation (AID 1053135;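 active = inhibition above the mean over all tested compounds plus 3 SD, which no compound reached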;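 also: 0% = integrase with antibodies and DMSO and 100% = antibodies without integrase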); settings: TR-FRET optical interference counterscreen, at 7.7 µM, active compounds read high
# [13] = tested on: HIV-1 integrase / human LEDGF/p75 complex; test: blockers of LEDGF/p75-dependent integrase activity – biochemical, TR-FRET, confirmation (AID 1053136; in the data active = inhibition above about 14%); settings: TR-FRET LEDGF/p75-dependent HIV-1 integration, at 3.7 µM, active compounds read high
# [14] = reduced OD of T4-infected AddAB+ E. coli – absorbance, E. coli V3065, T4 phage, triplicate, AddAB inhibitor project, confirmation (AID 488942;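 active = mean inhibition above a set limit taken from the earlier primary screen, cut at about 13% in these data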;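 also: higher means less bacterial growth since AddAB block lets phage replicate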); settings: E. coli V3065 expressing H. pylori AddAB, at 11.9 µM, active compounds read high, T4 phage with gene 2 nonsense mutations
# [15] = reduced OD of phage-infected RecBCD+ V66 E. coli – absorbance, mutant T4 phage, counter-screen for AddAB inhibitor project (AID 488955;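 active = mean inhibition above the mean of solvent-only control wells plus 3 SD, cut at about 4% in these data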;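 also: optical density read after an 18 h incubation at 37 °C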); settings: OD growth, at 11.9 µM, active compounds read high
# [16] = bacterial growth inhibitors – absorbance, counter-screen for AddAB inhibitor project, confirmation (AID 488956; in the data active = inhibition above about 25%); settings: bacterial viability, absorbance (AddAB counterscreen); at 11.9 µM; active compounds read high
# [17] = potentiators of IFN-gamma STAT1 reporter activity – cell-based, HTS, luciferase reporter, confirmation (AID 1262;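 active = activation above a set limit carried over from the earlier primary STAT1 screen, cut at about 140% in these data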;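 also: simple ratio to median IFN-gamma plus DMSO wells so 0% means no light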); settings: NIH 3T3 STAT1-luciferase reporter, IFN-gamma potentiation, luminescence; at 5.7 µM; active compounds read high; 100% = IFN-gamma EC80 alone, no compound
# [18] = enhancement of NF-kB transcriptional signalling – cell-based, HEK293T, luciferase luminescence, TNF-alpha, counter-screen for STAT1 activator project (AID 1306;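 active = activation above the mean of solvent-only control wells plus 3 SD, set per campaign, cut at about 130% in these data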;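 also: TNF-alpha given at a submaximal dose yielding about 80% of full reporter signal; values are well signal over median control so 100% means no change and 0% no light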); settings: HEK293T NF-kB luciferase reporter, TNF-alpha stimulated, at 5.7 µM, active compounds read high, 100% = TNF-alpha with vehicle only
# [19] = biological target: Signal transducer and activator of transcription 3 (Homo sapiens) (UniProt P40763); test: enhancers of IL-6 STAT3 transcription – U3A cells, luciferase, luminescence, counter-screen for STAT1 activator project, confirmation (AID 1316;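 active = activation above the solvent-only control well mean plus 3 SD, set per plate batch, cut at about 110% in these data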;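 also: 0% = no luminescence and 100% = median IL-6 plus DMSO wells; higher means more STAT3 reporter activation so hits are non-selective activators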); settings: U3A cells STAT3-luciferase reporter, IL-6, luminescence; at 5.7 µM; active compounds read high; 100 = IL-6 alone, no compound effect; cells lack STAT1
# [20] = tested on: TLR4-MyD88 interaction (human), BLA complementation; test: disruptors of TLR4 binding to MyD88 – cell-based, HeLa CL3-4, BLA complementation, FRET ratio, confirmation (AID 941;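 active = mean inhibition across three repeat runs above about 25% carried over from the earlier screen, limit read from the data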;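 also: plate controls were DMSO only for no effect and clavulanic acid blocking BLA at full dose for full effect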); settings: CCF4 FRET ratio, at 8.4 µM, active compounds read high
# [21] = BLA reporter interference in HeLa cells – cell-based, full-length BLA, CCF4 FRET ratio, artefact control for TLR4-MyD88 binding inhibitor project, confirmation (AID 1237); settings: at 8.4 µM, active compounds read high;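 also: HeLa cells stably expressing beta-lactamase reporter as counterscreen for TLR4-MyD88 inhibitors; 0% = DMSO and 100% = clavulanic acid full inhibition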
# [22] = tested on: Fam108b (Abhd17b) serine hydrolase [Mus musculus]; test: inhibition of Fam108b (Abhd17b) hydrolase – biochemical, fluorescence polarization, triplicate, counter-screen for RBBP9 inhibitor project, confirmation (AID 1978;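 active = inhibition above a limit from the primary screen, the mean over all compounds plus 3 SD, cut at about 19% in these data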;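 also: 0% = median of active Fam108b wells and 100% = catalytically dead S170A mutant; inhibitors free the probe so polarization falls as inhibition rises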); settings: recombinant Fam108b, FP-Rh probe fluorescence polarization; at 9.51 µM; active compounds read high
# [23] = biological target: Receptor-interacting serine/threonine-protein kinase 2 (Homo sapiens) (UniProt O43353); test: inhibitors of RIPK2 association with NOD2 – fluorescence, CHO cells, BLA complementation, triplicate, confirmation (AID 624370;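 active = mean inhibition across replicates above a set limit taken from the earlier primary screen, cut at about 21% in these data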;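 also: 0% = DMSO-only wells and the high end = clavulanate BLA-blocked wells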); settings: CCF4 FRET, at 4.98 µM, active compounds read high
# [24] = BLA reporter readout interference – cell-based, CHO-K1 CMV-bla, CCF4 FRET, fluorescence, artefact control for NOD2-RIPK2 interaction inhibitor project, confirmation (AID 624371;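 active = mean inhibition above the low-control mean inhibition plus three low-control SD, cut at about 11% in these data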;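 also: 0% = DMSO only wells and 100% = clavulanate high control wells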); settings: CCF4 FRET ratio, counterscreen, at 4.98 µM, active compounds read high
# [25] = biological target: Protein-arginine deiminase type-4 (Homo sapiens) (UniProt Q9UM07); test: protein arginine deiminase 4 blockade, retest – biochemical, fluorescence polarization, confirmation (AID 488796;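 active = mean inhibition across replicates above the hit cutoff set by the earlier primary screen, cut at about 15% in these data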;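 also: inhibitors block active-site labeling by the probe so polarization falls; 0% = PAD4 with probe and DMSO and 100% = probe without PAD4 enzyme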); settings: recombinant PAD4, RCA probe fluorescence polarization; at 6.36 µM; active compounds read high
# [26] = BSA probe fluorescence interference – biochemical, TAMRA-labeled BSA, counter-screen for TCR-CD3 interaction inhibitor project (AID 652035; in the data active = inhibition above about 23%;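 also: 0% = buffer low control and 100% = reference high control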); settings: TAMRA-labeled BSA probe fluorescence counterscreen; at 9.4 µM; active compounds read high
# [27] = tested on: T-cell receptor (TCR)-CD3 interaction, human; test: blockers of TCR binding to CD3 – biochemical, fluorescence, TAMRA-labeled TCR probe, confirmation (AID 652036; in the data active = inhibition above about 19%); settings: TAMRA-labeled TCR probe fluorescence binding assay; at 9.4 µM; active compounds read high
# [28] = biological target: Insulin-degrading enzyme (Homo sapiens) (UniProt P14735); test: cellular IDE Abeta-cleavage inhibition – fluorescence polarization, HEK cells, FAbetaB substrate, confirmation (AID 435028;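 active = mean inhibition across triplicate wells above the cutoff set by the earlier primary insulin-degrading enzyme screen, cut at about 16% in these data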;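 also: 0% = DMSO wells and 100% = 60 µM reference IDE inhibitor Ii1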); settings: at 5.59 µM, active compounds read high
# [29] = HEK cell viability loss – luminescence, cytotoxicity control for IDE inhibitor project (AID 449730; in the data active = inhibition above about 22%;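 also: 0% = vehicle wells and 100% = reference cytotoxic drug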); settings: HEK293 cytotoxicity, ATP luminescence; at 5.59 µM; active compounds read high
# Sequence of Toll-like receptor 9 (Homo sapiens) (Q9NR96 whole entry, looked up): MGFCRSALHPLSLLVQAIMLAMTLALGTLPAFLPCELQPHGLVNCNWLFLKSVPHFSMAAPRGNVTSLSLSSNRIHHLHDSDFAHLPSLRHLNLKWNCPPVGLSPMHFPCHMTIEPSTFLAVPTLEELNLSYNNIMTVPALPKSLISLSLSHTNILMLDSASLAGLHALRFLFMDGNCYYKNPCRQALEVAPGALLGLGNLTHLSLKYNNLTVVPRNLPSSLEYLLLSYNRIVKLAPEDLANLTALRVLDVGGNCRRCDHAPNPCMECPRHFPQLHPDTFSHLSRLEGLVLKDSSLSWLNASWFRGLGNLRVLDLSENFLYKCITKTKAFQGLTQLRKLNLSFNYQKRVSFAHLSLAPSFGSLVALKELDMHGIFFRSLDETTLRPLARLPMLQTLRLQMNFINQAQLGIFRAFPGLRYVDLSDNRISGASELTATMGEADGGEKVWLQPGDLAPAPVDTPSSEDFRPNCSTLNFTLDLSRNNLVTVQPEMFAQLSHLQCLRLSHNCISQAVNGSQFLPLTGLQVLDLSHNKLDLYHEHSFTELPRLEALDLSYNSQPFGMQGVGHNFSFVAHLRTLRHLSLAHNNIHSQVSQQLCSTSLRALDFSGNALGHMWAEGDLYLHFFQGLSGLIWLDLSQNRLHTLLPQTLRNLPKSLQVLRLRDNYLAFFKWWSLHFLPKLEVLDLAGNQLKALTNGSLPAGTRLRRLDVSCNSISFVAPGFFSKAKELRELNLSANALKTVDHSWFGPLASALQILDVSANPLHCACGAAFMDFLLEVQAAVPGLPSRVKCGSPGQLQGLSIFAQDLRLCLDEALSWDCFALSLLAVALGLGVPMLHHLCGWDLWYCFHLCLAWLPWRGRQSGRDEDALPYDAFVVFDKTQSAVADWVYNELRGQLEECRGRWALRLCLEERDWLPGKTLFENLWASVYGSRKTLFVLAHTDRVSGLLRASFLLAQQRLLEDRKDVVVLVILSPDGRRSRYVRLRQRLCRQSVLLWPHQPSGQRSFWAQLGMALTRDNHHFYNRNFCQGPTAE
# Sequence of COUP transcription factor 2 (Homo sapiens) (P24468 whole entry, looked up): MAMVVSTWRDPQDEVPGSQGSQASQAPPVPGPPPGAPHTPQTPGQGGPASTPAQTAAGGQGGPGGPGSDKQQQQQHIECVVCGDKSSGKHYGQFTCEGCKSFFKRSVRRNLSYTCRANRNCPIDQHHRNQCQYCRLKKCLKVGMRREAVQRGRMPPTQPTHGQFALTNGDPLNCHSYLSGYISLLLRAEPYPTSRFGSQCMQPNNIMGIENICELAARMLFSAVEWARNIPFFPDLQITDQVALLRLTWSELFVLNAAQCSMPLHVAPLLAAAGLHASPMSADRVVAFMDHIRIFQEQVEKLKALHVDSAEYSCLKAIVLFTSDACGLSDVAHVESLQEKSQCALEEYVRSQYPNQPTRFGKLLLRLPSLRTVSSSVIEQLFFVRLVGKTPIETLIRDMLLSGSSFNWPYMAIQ
# Sequence of Protein-arginine deiminase type-4 (Homo sapiens) (Q9UM07 whole entry, looked up): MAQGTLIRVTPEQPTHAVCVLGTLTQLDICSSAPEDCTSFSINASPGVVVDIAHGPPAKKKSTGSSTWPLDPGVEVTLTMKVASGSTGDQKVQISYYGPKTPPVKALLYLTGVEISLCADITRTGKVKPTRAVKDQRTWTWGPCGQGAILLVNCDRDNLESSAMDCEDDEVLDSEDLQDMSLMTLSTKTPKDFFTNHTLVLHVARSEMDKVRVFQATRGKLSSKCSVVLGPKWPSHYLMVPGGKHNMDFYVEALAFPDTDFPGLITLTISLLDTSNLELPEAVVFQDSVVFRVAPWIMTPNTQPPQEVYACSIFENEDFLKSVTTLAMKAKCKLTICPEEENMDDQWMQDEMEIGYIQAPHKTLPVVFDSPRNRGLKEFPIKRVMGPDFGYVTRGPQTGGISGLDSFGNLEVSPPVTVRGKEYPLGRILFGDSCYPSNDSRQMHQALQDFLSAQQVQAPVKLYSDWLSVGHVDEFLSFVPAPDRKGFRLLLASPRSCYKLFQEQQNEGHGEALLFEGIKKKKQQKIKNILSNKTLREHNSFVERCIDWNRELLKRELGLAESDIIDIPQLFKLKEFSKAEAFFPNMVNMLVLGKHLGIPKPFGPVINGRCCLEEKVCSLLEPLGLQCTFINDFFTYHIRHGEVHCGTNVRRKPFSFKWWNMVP
# Sequence of Insulin-degrading enzyme (Homo sapiens) (P14735 whole entry, looked up): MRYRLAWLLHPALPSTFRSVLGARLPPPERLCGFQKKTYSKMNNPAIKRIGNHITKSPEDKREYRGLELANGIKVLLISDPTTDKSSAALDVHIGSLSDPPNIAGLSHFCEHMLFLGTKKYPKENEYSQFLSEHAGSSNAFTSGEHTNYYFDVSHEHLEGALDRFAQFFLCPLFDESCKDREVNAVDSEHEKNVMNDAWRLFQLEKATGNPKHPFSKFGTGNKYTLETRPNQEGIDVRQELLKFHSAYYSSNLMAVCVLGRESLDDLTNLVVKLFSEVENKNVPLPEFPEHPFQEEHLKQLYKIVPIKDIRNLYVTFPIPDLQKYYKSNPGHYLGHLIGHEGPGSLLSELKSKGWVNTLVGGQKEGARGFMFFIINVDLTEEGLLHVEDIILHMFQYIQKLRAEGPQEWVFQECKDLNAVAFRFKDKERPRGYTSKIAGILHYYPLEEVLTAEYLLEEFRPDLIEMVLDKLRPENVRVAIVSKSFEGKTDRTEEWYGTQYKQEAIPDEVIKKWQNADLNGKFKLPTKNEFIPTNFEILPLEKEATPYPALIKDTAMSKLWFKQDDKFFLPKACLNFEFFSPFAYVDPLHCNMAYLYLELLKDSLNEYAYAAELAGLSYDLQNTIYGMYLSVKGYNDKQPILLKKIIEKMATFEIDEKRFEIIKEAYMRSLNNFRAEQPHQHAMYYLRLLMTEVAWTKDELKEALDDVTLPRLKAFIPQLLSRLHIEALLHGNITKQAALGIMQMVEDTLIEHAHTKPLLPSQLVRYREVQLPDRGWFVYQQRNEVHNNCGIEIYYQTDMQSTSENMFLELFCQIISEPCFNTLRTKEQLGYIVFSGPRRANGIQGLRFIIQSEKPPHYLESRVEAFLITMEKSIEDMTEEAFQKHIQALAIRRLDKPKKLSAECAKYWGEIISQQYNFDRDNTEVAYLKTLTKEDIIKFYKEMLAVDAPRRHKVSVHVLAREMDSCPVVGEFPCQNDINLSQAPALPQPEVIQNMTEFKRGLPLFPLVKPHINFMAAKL
# Sequence of Receptor-interacting serine/threonine-protein kinase 2 (Homo sapiens) (O43353 whole entry, looked up): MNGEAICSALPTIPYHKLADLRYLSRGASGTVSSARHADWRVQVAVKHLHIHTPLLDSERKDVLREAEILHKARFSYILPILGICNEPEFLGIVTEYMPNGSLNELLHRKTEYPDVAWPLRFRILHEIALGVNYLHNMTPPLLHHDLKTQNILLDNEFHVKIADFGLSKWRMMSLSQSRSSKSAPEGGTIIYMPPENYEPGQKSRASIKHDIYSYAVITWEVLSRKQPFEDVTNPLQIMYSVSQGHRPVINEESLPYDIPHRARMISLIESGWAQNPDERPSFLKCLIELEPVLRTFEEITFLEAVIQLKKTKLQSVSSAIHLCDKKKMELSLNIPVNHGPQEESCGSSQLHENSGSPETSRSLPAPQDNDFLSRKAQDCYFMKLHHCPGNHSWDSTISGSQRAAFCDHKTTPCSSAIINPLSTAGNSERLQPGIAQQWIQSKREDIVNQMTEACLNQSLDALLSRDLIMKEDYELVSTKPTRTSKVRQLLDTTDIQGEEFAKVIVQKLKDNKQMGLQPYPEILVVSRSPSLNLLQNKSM
# Sequence of Photoreceptor-specific nuclear receptor (Homo sapiens) (Q9Y5X4 whole entry, looked up): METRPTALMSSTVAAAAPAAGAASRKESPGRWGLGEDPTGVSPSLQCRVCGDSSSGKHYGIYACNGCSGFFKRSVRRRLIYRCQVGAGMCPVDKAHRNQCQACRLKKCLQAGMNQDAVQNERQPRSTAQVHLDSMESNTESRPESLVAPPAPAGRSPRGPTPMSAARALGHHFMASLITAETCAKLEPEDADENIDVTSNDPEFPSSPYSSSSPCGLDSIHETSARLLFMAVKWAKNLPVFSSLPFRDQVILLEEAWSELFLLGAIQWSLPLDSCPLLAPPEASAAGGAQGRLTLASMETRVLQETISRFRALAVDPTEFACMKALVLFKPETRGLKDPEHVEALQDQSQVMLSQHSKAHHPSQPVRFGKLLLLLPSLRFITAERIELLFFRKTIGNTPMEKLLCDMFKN
structure (smiles),measurement,setting,value
CN(O)C(=S)c1ccccc1,inhibition,[1],5.28%
same,inhibition,[2],0.06%
same,inhibition,[3],97.2% (active)
same,inhibition,[4],-14.5%
same,inhibition,[5],-3.62%
same,inhibition,[6],53% (active)
same,inhibition,[7],62.5% (active)
same,inhibition,[8],84.6% (active)
same,inhibition,[9],-6.65%
same,inhibition,[10],-5.38%
same,activation,[11],0.55%
same,inhibition,[12],-2.07%
same,inhibition,[13],-6.13%
Cn1ccc(=Nc2ccc(NC(=O)c3ccc(N=c4ccn(C)c5ccc([N+](=O)[O-])cc45)cc3)cc2)cc1,inhibition,[14],99.9% (active)
same,inhibition,[15],101% (active)
same,inhibition,[16],101% (active)
same,inhibition,[6],101% (active)
same,inhibition,[7],-7.32%
same,inhibition,[8],102% (active)
same,activation,[11],-0.71%
same,inhibition,[12],2.56%
same,inhibition,[13],21% (active)
Cc1ccc(NC(=O)Nc2ccccc2)c(Br)c1,activation (% of control),[17],171% (active)
same,activation (% of control),[18],124%
same,activation (% of control),[19],89.8%
Cc1cccc(COc2ccccc2/C=N/Nc2ccc([N+](=O)[O-])cc2)c1,inhibition,[20],16.9%
same,inhibition,[21],36.9% (active)
same,inhibition,[22],9.96%
same,inhibition,[1],20.3%
same,inhibition,[2],23.3%
same,inhibition,[3],-1.39%
same,inhibition,[23],44.2% (active)
same,inhibition,[24],50.4% (active)
Cc1nc(Cl)c2oc3ccccc3c2n1,inhibition,[20],39% (active)
same,inhibition,[21],20.8%
same,inhibition,[25],7.72%
Cc1ccc(Cc2cnc(N)s2)o1,inhibition,[26],0.16%
same,inhibition,[27],2.57%
same,activation,[11],6.28%
same,inhibition,[12],-22.6%
same,inhibition,[13],10.6%
C[n+]1ccc(/C=C/c2c[nH]c3ccccc23)cc1,inhibition,[20],26.1% (active)
same,inhibition,[21],42.1% (active)
same,inhibition,[28],42.6% (active)
same,inhibition,[29],13.1%
COc1ccc2oc(-c3cccc(NC(=O)CSc4ccc(Cl)cc4)c3)nc2c1,activation (% of control),[17],216% (active)
same,activation (% of control),[18],140% (active)
same,activation (% of control),[19],100%
